Seven molecules from PubChem BioAssay can be followed below.

Several values for one entry are separate records, joined by “and”; a condition that tells them apart may be missing. Equal values may be shown once. Activity calls are given as the source filed them. Unless noted, the rule behind the calls is not given here.

Assay [1] is described as follows: compounds altering circadian rhythm period length – cell-based, LOPAC library, luminescence reporter (AID 2774).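 Note: values are relative to mean of DMSO wells on each plate.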 The following applies: circadian reporter cells, at 7 µM, actives lie on both sides.
The subject of assay [2] is Hepatitis C virus NS3 helicase. Put plainly: blockers of NS3h binding to ssDNA – biochemical, fluorescence polarization, LOPAC1280 library, primary screen (AID 687035; in the data active = inhibition above about 37%). The following applies: Purified HCV NS3 helicase, Cy5-dT15 ssDNA binding fluorescence polarization; stronger effect = higher value; concentration not given here.
A short description of assay [3]: compounds altering Cy5-DNA-NS3h complex signal – biochemical, LOPAC1280, artefact control for HCV NS3 helicase inhibitor project (AID 687037). The settings on record: Cy5-DNA-NS3h complex fluorescence interference counterscreen.
Assay [4] concerns Aerobactin synthetase IucA (Klebsiella pneumoniae). Put plainly: inhibition of K. pneumoniae IucA enzyme – biochemical, Tocris library, absorbance (AID 1345561).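 Note: 100% = enzyme without compound and 0% = no enzyme.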 The settings on record: purified IucA enzyme assay, absorbance (OD) read-out; stronger effect = lower value;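 tested at 8 µM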.
The nature of assay [5]: viability loss with induced miR-34 in A549 – imaging, A549 dox-inducible miR-34, nuclei and caspase counts, primary screen (AID 1347080;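 active = compounds whose cell count with miR-34 switched on is under 0.7 times the count with it off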). The following applies: A549 miR-34 inducible, Hoechst nuclei count, 48 h.
The nature of assay [6]: blockers of cellular phospholipid synthesis – cell-based, LOPAC library, screen 4, primary screen (AID 1347384). The settings on record: animal cells, phospholipid biosynthesis inhibition screen; at 10 µM.
Assay [7] can be described thus: galactose survival enhancers in mitochondrial complex I cybrids – cell-based, galactose medium, ATP luminescence, primary screen (AID 1645843;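 active = z-score of at least 1.8 in each of two replicates, scored against plate mean and spread of sample wells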;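 note: positive z means more ATP and so rescue of galactose-driven cybrid death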). The settings on record: complex I mutant cybrid cells, 72 h, stronger effect = higher value.
Setting [8] is: stronger effect = lower value, cell number ratio, induced over uninduced.
Where [9] appears, read: measured here: relative caspase fold change +Dox/-Dox.
The mark [10] stands for this setting: measured here: total cells with miR-34 induction, stronger effect = lower value.
Where [11] appears, read: measured here: total cells without miR-34 induction.

For `Cn1cc(C(=O)OCC2CCN(CCNS(C)(=O)=O)CC2)c2ccccc21`, the period change in assay [1] is 0.07 h (inactive). In addition, the inhibition in assay [2] was -1% (inactive). Besides, in assay [3], the fluorescence ratio (interference) is 1 (inactive). Moreover, in assay [4], the remaining activity was 123% (inactive). Moreover, the fold change in assay [5] (setting [8]) was 1.06 (inactive) and 0.932 (inactive); in assay [5] (setting [9]), 1.51 and 0.946. Also, the cell count in assay [5] (setting [10]) was 9310 and 9140; in assay [5] (setting [11]) it was 8780 and 9810. Further, in assay [6], the result was inactive. For the same molecule, the z-score in assay [7] is -0.825 (inactive) and -0.425 (inactive).

On to `C=CCN1CCc2cc(O)c(O)cc2C(c2ccccc2)C1` (stereo not given), for which, in assay [1], the period change was 0.045 h (inactive). The inhibition in assay [2] is -4% (inactive). Besides, in assay [3], the fluorescence ratio (interference) was 0.9 (inactive). Besides, in assay [4], the remaining activity was 113% (inactive). For the same molecule, the fold change in assay [5] (setting [8]) is 0.956 (inactive) and 0.974 (inactive); in assay [5] (setting [9]), 1.26 and 0.531. The cell count was 10300 and 8820 in assay [5] (setting [10]); 10700 and 9060 in assay [5] (setting [11]). The molecule was called inactive in assay [6]. Moreover, the z-score in assay [7] is -1.29 (inactive) and -0.785 (inactive).

Take `O=C1NC(c2cccc([N+](=O)[O-])c2)=CCN1c1ccccc1O`: in assay [1], the period change is -0.125 h (inactive). The inhibition in assay [2] was -4% (inactive). Moreover, the fluorescence ratio (interference) in assay [3] is 1 (inactive). For the same molecule, the remaining activity in assay [4] was 111% (inactive). Further, the fold change was 0.967 (inactive) and 1.03 (inactive) and 0.928 (inactive) in assay [5] (setting [8]); 1.12 and 1.35 and 0.882 in assay [5] (setting [9]). In addition, the cell count in assay [5] (setting [10]) was 10200 and 5990 and 8100; in assay [5] (setting [11]), 10600 and 5810 and 8730. In assay [6], the molecule was classed as inactive. In addition, the z-score in assay [7] was -0.245 (inactive) and 1.08 (inactive).

For `CC(=O)NNC(=O)N1Cc2ccccc2Oc2ccc(Cl)cc21`, the period change in assay [1] is -0.025 h (inactive). The inhibition in assay [2] is -1% (inactive). The fluorescence ratio (interference) in assay [3] was 1 (inactive). Further, the remaining activity in assay [4] is 100% (inactive). The fold change in assay [5] (setting [8]) is 0.965 (inactive) and 0.956 (inactive); in assay [5] (setting [9]) it was 0.954 and 0.9. The cell count in assay [5] (setting [10]) is 10200 and 8650; in assay [5] (setting [11]), 10600 and 9060. In addition, in assay [6], the molecule was called inactive. The z-score in assay [7] is 1.17 (inactive) and 0.635 (inactive).

Take `Cc1ccc(O)c(N=Nc2ccccc2)n1`: the period change in assay [1] is -0.01 h (inactive). In assay [2], the inhibition was 1% (inactive). In addition, in assay [3], the fluorescence ratio (interference) is 0.9 (inactive). For the same molecule, the remaining activity in assay [4] is 110% (inactive). In addition, the fold change in assay [5] (setting [8]) is 0.956 (inactive) and 0.932 (inactive); in assay [5] (setting [9]), 0.751 and 0.659. Further, the cell count in assay [5] (setting [10]) was 10100 and 8850; in assay [5] (setting [11]) it was 10500 and 9490. The call in assay [6] was inactive. In addition, the z-score in assay [7] was 1.16 (inactive) and 0.96 (inactive).

Take `Nc1ncnc2c1ncn2C1CCCO1` (stereo not given): the period change in assay [1] is -0.01 h (inactive). The inhibition in assay [2] was -1% (inactive). Also, the fluorescence ratio (interference) in assay [3] is 1 (inactive). For the same molecule, the remaining activity in assay [4] is 110% (inactive). For the same molecule, the fold change in assay [5] (setting [8]) is 0.951 (inactive) and 0.846 (inactive) and 0.927 (inactive); in assay [5] (setting [9]) it was 1.64 and 1.08 and 0.781. Further, the cell count is 9560 and 5440 and 8660 in assay [5] (setting [10]); 10100 and 6440 and 9350 in assay [5] (setting [11]). For the same molecule, the molecule was classed as inactive in assay [6]. Also, the z-score in assay [7] is 0.435 (inactive) and -0.32 (inactive).

In the case of `N[C@H](C(=O)O)c1cc(O)cc(O)c1`, in assay [1], the period change was 0.11 h (inactive). The inhibition in assay [2] was -1% (inactive). In assay [3], the fluorescence ratio (interference) is 1.1 (inactive). Also, the remaining activity in assay [4] was 115% (inactive). Also, the fold change was 1.01 (inactive) and 0.963 (inactive) in assay [5] (setting [8]); 1.04 and 0.77 in assay [5] (setting [9]). Further, the cell count is 10300 and 8780 in assay [5] (setting [10]); 10200 and 9120 in assay [5] (setting [11]). Besides, in assay [6], the molecule was called inactive. For the same molecule, the z-score in assay [7] is 0.215 (inactive) and -0.05 (inactive).
